In PubChem BioAssay AID651820 (National Center for Advancing Translational Sciences (NCATS), 2012):
“And” between values parts separate entries of the source, which are not always exact repeats. Identical values can stand only once. In all, about 340,000 compounds went through this assay and about 12,000 (3.5%) were called active. Inconclusive results (about 18%) are left out. The call rests on the fitted dose curve; in most records, active means well fitted inhibition curve with a large enough effect; inconclusive means small, poorly fitted or top-dose-only effect, or another doubt; inactive means no such curve, though single readings can be large or run the other way. The sample as a whole holds a higher share of actives than the screen did. Some compounds were tested as several samples or in several runs, with calls that do not always agree.

Experiment: qHTS Assay for Inhibitors of Hepatitis C Virus (HCV)
Conditions: Huh7.5.1 HCVcc-Cre infection, luciferase reporter, 44 h; series mostly up to 41.8 µM; activity change, negative = inhibition: at the top concentration
Procedure, shortened: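 A cell-based infection assay in which seeded cells (1,000 per well) receive test compound after 4 h, are inoculated with HCVcc-Cre at approximately 0.5 moi, and are incubated 44 h before luminescence detection.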
On the % scale 0 is the no-effect control and ±100 the full control effect; potency means the concentration at half of the fitted maximal effect.

| SMILES | activity change, negative = inhibition | Potency |
| --- | --- | --- |
| CCOC(=O)[C@H]1[C@H]2COc3ccccc3[C@@H]2N2C(=O)CN(Cc3ccccc3)C(=O)[C@@]12C | 1.73% (inactive) |  |
| O=C(N/N=C/c1c(Cl)[nH]c2ccccc12)c1sc2ccccc2c1Cl |  | 10 µM (active) |
| CCCCN(CC)C(=O)c1ccc2c(c1)OCO2 | 7.22% (inactive) |  |
| O=c1oc2ccccc2c(=O)c2ccccc12 | -4.58% (inactive) |  |
| Cc1ccc(S(=O)(=O)NCCC(=O)NC2CCN(Cc3ccccc3)CC2)cc1 | -7.73% (inactive) |  |
| COc1ccc(-c2nc(CCNC(=O)c3ccc(Br)o3)cs2)cc1 |  | 10 µM (active) |
| N#Cc1cc([N+](=O)[O-])ccc1NC(=O)COC(=O)c1cnccn1 | 10.2% (inactive) |  |
| Cc1ccc(CNC(=O)c2ccc3c(c2)S(=O)(=O)c2ccccc2C3=O)cc1 | -24.7% (inactive) |  |
| O=C(Nc1ccc(CSc2ccccc2)cc1)c1ccc(CN2CCOCC2)cc1 |  | 3.16 µM (active) |
| CCc1ccccc1NC(=O)CN(C)C(=O)c1cc(C2CC2)nn1-c1ccccc1 | -18.9% (inactive) |  |
| CCOC(=O)C1CCN(C(=O)c2cccc(S(=O)(=O)N(CC)c3ccccc3)c2)CC1 | -1.31% (inactive) |  |
| CCCn1c(C)cc(-c2csc(NC(=O)CCc3nc4ccccc4c(=O)[nH]3)n2)c1C | -6.01% [at 8.37 µM] (inactive) |  |
| CC(=O)Nc1ccc(C(=O)NNC(=O)CCCCC(=O)NNC(=O)c2ccc(NC(C)=O)cc2)cc1 | 10.3% (inactive) |  |
| O=[N+]([O-])c1ccc(NS(=O)(=O)c2ccccc2)c(Cl)c1 | -7.59% (inactive) |  |
| CCN(CC)CCNC(=O)c1cc(S(C)(=O)=O)ccc1OC |  | inactive and 35.5 µM (active) |
| Cc1nn(C(C)C(=O)N2CCOCC2)c(=O)c2nn(-c3ccccc3)c(C)c12 (stereo not drawn) | -2.95% (inactive) |  |
| CCCOc1ccc(Cc2c(O)nc(SC)[nH]c2=O)cc1C | 15.9% (inactive) |  |
| CC1Sc2ccc(C(=O)NCc3ccccc3Cl)cc2NC1=O (stereo not drawn) | 14.3% (inactive) |  |
| CCCN(CC1CC1)C(=O)COC(=O)c1ccc(C)cc1O | -14.8% (inactive) |  |
| C#CCNc1ccc(C(=O)OCC)cc1 | 20.7% (inactive) |  |
| Cc1cccc(NC(=S)N2CCC(C(=O)c3ccc(F)cc3)CC2)c1 | 1.19% (inactive) |  |
| CCCCc1ccc(NC(=O)CN2C(=O)NC(Cc3ccccc3)C2=O)cc1 (stereo not drawn) | -11.5% (inactive) |  |
| COc1ccc(N2CCN(C(=O)CNC(=O)c3ccc(Br)o3)CC2)cc1 | 12.5% (inactive) |  |
| COc1ccc(NC(=O)CCCNC(=O)Cn2cnc3sc4c(c3c2=O)CCCC4)cc1OC | -21% (inactive) |  |
| c1ccc(CCc2ccccn2)cc1 | 21.4% (inactive) |  |
| Cc1ccccc1OCC(=O)Nc1ccc(S(=O)(=O)N2CCOCC2)cc1 | -9.36% (inactive) |  |

| SMILES | activity change, negative = inhibition | Potency |
| --- | --- | --- |
| O=C(OCC(=O)N1CCCCCC1)c1ccc(Br)c(S(=O)(=O)N2CCOCC2)c1 | -0.643% (inactive) |  |
| c1ccc2c(CNn3cnnc3)cccc2c1 | 0.47% (inactive) |  |
| Cn1c(=O)[nH]c(=O)c2c1nc(N1CCN(CCO)CC1)n2CCSc1nc2ccccc2s1 | 10.5% (inactive) |  |
| COc1cccc(CC(=NO)c2cccc(OC)c2)c1 | 0.648% (inactive) |  |
| CCCCn1c(N)c(N(CC(C)C)C(=O)c2cccc(S(=O)(=O)N3CC(C)OC(C)C3)c2)c(=O)[nH]c1=O (stereo not drawn) | -10.1% (inactive) |  |
| CCN(c1ccccc1)S(=O)(=O)c1ccc(C(=O)Nc2ccccc2OC)cc1 | -15.4% (inactive) |  |
| CC(=O)Nc1ccc(-c2nc3ccccc3o2)cc1 | -1.93% (inactive) |  |
| Cn1c(SCC(=O)N2CCCc3ccccc32)nc2ccccc2c1=O |  | 12.6 µM (active) |
| CCOc1cc(C(=O)N(Cc2ccccc2)c2ccc(C)cc2)ccc1OCC(=O)N1CCOCC1 | -5.74% (inactive) |  |
| COc1cccc(NS(=O)(=O)c2ccc(-c3coc(C)n3)cc2)c1 | -9.58% (inactive) |  |
| COc1ccc(C(=O)O)cc1S(=O)(=O)NC1CCN(Cc2ccccc2)CC1 | 19.7% (inactive) |  |
| Cc1cc(C)c(S(=O)(=O)n2cc(C(C)C(N)C(=O)O)c3ccccc32)c(C)c1 (stereo not drawn) | 20.4% (inactive) |  |
| CC(Sc1nncs1)C(=O)NCc1ccc2c(c1)OCO2 (stereo not drawn) | 9.22% (inactive) |  |
| CC(=O)Oc1ccc(C(=O)Nc2nccs2)cc1 | 10.5% (inactive) |  |
| CCN(CC)S(=O)(=O)c1ccc(Cl)c(C(=O)NCCN2CCOCC2)c1 | -1.51% (inactive) |  |
| Cc1cc(C(=O)COc2ccc(Br)cc2F)c(C)n1C1CC1 |  | 22.4 µM (active) |
| CC(C)N(Cc1nnc(-c2ccc(Cl)cc2)o1)C(=O)C1=COCCO1 | -0.237% [at 8.37 µM] (inactive) |  |
| O=C(OCC(=O)N1CCc2ccccc21)C1CCCN1S(=O)(=O)c1ccc(Cl)cc1 (stereo not drawn) | 6.57% (inactive) |  |
| O=C(CCl)Nc1ccc(Sc2ccc(NC(=O)CCl)cc2)cc1 |  | 3.98 µM (active) |
| C=CCn1c(SCC(=O)NCCCO)nc2sc3c(c2c1=O)CCC3 | -6.08% (inactive) |  |
| CCCCN1C(=O)C(=O)N(CC(=O)Nc2cccc(C(C)=O)c2)C1=O | 11.1% (inactive) |  |
| CCOC(=O)c1c(NC(=O)C(C)Sc2c[nH]c3ccccc23)sc2c1CCC2 (stereo not drawn) |  | 11.2 µM (active) |
| CC(CC(=O)Nc1cc(C(F)(F)F)ccc1Cl)c1ccccc1 (stereo not drawn) | -7.71% (inactive) |  |
| O=C(O)c1ccc(NN=CC2=C(N3CCOCC3)/C(=C/c3ccccc3)CC2)cc1 | 40.3% (inactive) |  |
| CC(=O)c1ccc(NC(=O)C(C)OC(=O)c2ccc(NS(=O)(=O)c3ccc4[nH]c(=O)[nH]c4c3)cc2)cc1 (stereo not drawn) | -5.4% (inactive) |  |
| COC(=O)c1nc(NC(=O)c2ccc(C(C)(C)C)cc2)n[nH]1 | 17.8% (inactive) |  |

| SMILES | activity change, negative = inhibition | Potency |
| --- | --- | --- |
| COCCn1cnnc1SCC(=O)Nc1cccc(S(=O)(=O)N2CCCCC2)c1 | -6.89% (inactive) |  |
| CC(=O)Nc1ccc(S(=O)(=O)N2CCN(c3ccc([N+](=O)[O-])c(NCCN4CCOCC4)c3)CC2)cc1 | -11.2% (inactive) |  |
| Cc1ccc(N2CC(C(=O)Nc3cc(Cl)ccc3-n3cncn3)CC2=O)cc1 (stereo not drawn) | 8.85% (inactive) |  |
| Cc1c(Cl)c([N+](=O)[O-])nn1CCCC(=O)Nc1cc(Cl)ccc1Cl | -20.9% (inactive) |  |
| CCCOC(=O)Nc1sc2c(c1C(=O)OCC)CCC2 |  | 10 µM (active) |
| CCN(C(=O)COC(=O)CCC(=O)c1cccs1)C1CCCCC1 | 6.03% (inactive) |  |
| COc1ccc2[nH]c3c(c2c1)CCN1C(=O)C(CC(=O)NCCCN(C)C)C[C@H](C(=O)N2CCOCC2)[C@@]31CCC1CCCC1 (stereo partly drawn) | -0.0933% (inactive) |  |
| O=C(OCc1cc(=O)n2ccsc2n1)C1(c2ccc(Cl)cc2)CC1 | -13.4% (inactive) |  |
| CCOc1ccccc1/C=N/Nc1nc2ccccc2o1 |  | 12.6 µM (active) |
| O=c1c2ccccc2nc2n1C(CSc1ccc(F)cc1)CN2 (stereo not drawn) | 12.2% (inactive) |  |
| O=C(COC(=O)CCCN1C(=O)c2cccc3cccc(c23)C1=O)NC1CCS(=O)(=O)C1 (stereo not drawn) | 10.7% (inactive) |  |
| CCOC(=O)c1sc2nc(SC)nc(-c3ccccc3)c2c1N | -1.48% (inactive) |  |
| CCCCN1C(N)=NC[C@@H]1Cc1ccccc1 | 14% (inactive) |  |
| CCCCN1CC(COCc2ccccc2)OCCS1(=O)=O (stereo not drawn) | -20.5% (inactive) |  |
| CC(C)(CNC(=O)CNC(=O)C1CCCCC1)N1CCOCC1 | 7.89% (inactive) |  |
| COc1ccc(OC)c(NC(=O)c2ccc3c(c2)C(=O)N(c2ccc(OC(C)=O)cc2)C3=O)c1 | 10.5% (inactive) |  |
| COc1cc(/C=N\Nc2nc(-c3cccs3)c(NC(C)=O)s2)ccc1O | 7.87% (inactive) |  |
| COc1c(C)c2c(c(O)c1C/C=C(\C)CCC(=O)O)C(=O)OC2 |  | 2 µM (active) |
| Cc1cc(NC(=O)COC(=O)/C=C/c2ccc(C)o2)no1 | 0.593% (inactive) |  |
| COc1ccccc1OCc1nnc(SCC(N)=O)n1-c1ccccc1 | 7.37% (inactive) |  |
| O=C(N/N=C/c1cc(Br)c(O)c([N+](=O)[O-])c1)C(O)(c1ccccc1)c1ccccc1 | 1.49% (inactive) |  |
| COc1ccccc1-c1nnc(-c2ccc(F)cc2)o1 | 2.16% (inactive) |  |
| c1ccc(-c2noc(-c3cccs3)n2)nc1 | 12.5% (inactive) |  |
| CSc1ncc(Cl)c(C(=O)Nc2cc(C)ccc2C)n1 | 12% (inactive) |  |
| COc1ccc2oc(N)nc2c1 | 4.25% (inactive) |  |
| CCCn1cc(SCC(N)=O)c2ccccc21 | -9.3% (inactive) |  |

| SMILES | activity change, negative = inhibition | Potency |
| --- | --- | --- |
| CCOC(=O)C1=C(C)NC(=O)NC1c1ccccc1 (stereo not drawn) | 6.14% (inactive) |  |
| CCCC(O)(c1ccccc1)C(c1ccccc1)c1ccccn1 (stereo not drawn) | 4.16% (inactive) |  |
| O=C1N/C(=C/c2cccn2-c2ccccc2)C(=O)N1c1cccc(Cl)c1 | 0.25% (inactive) |  |
| O=C(C[C@@H]1C/C=C\CCC(=O)OC[C@@H]2CCCN2C1=O)NCCO | 25.9% (inactive) |  |
| CCOC(=O)C1=C(c2ccc(OC)cc2)C(=O)c2ccccc2C1=O |  | 7.08 µM (active) |
| Oc1ccc(N=Cc2c(O)ccc3ccccc23)cc1 | 12% (inactive) |  |
| O=C(OCCOc1ccccc1Cl)c1cc(S(=O)(=O)N2CCCCC2)ccc1N1CCOCC1 |  | 2.51 µM (active) |
| Cc1ccnc(SCC(=O)Nc2cccc(S(=O)(=O)N3CCOCC3)c2)n1 | 2.31% (inactive) |  |
| Cc1ccc(-c2csc(NC(=O)C3=COCCO3)n2)cc1C |  | 7.94 µM (active) |
| CCc1ccc(C(=O)NNC(=O)C2CCN(c3ncnc4sc(C)c(C)c34)CC2)cc1 |  | 12.6 µM (active) |
| Cc1ccc(OCC(=O)Nc2ccccc2C(=O)NC2CC2)cc1 | -22% (inactive) |  |
| Cc1ccccc1OCC(=O)Nc1ccc2c(c1)ncn2C | -14.5% (inactive) |  |
| COc1cc(/C=C2\CCCc3c2nc2ccccc2c3C(=O)O)cc(Cl)c1O | 8.48% (inactive) |  |
| Cn1c(=O)n(C)c2cc(S(=O)(=O)N3CCCc4ccccc43)ccc21 | -14.2% (inactive) |  |
| Cc1ccc(-c2csc(C(C#N)=C(O)CN3CCN(C(=O)c4ccco4)CC3)n2)cc1 | 6.31% (inactive) |  |
| CC(C)(C)OC(=O)C[C@@H]1C/C=C\C[C@@H](CC(=O)N(CCO)Cc2ccccc2)C(=O)N[C@H](Cc2ccccc2)COC1=O | 14.1% (inactive) |  |
| CCN1C(=O)/C(=C\N2CCN(c3cccc(Cl)c3)CC2)SC1=S | -4.91% (inactive) |  |
| CCCC(=O)NC(C)C(c1cccs1)N1CCN(c2ccccc2)CC1 (stereo not drawn) | -14.3% (inactive) |  |
| Cc1ccccc1OCC(=O)Nc1ccc(N2CCN(C(=O)C(C)C)CC2)c(Cl)c1 |  | 31.6 µM (active) |
| CC(C)(C)OC(=O)C[C@@H]1C/C=C\C[C@@H](CC(=O)N[C@H](CO)Cc2ccccc2)C(=O)NC[C@@H](c2ccccc2)OC1=O | 2.19% (inactive) |  |
| Clc1nc(NC2CCCC2)nc(N2CCOCC2)n1 |  | 14.1 µM (active) |
| CC(C)(C)c1ccc(S(=O)(=O)N2CCN(C(=O)c3ccc4c(c3)C(=O)N(Cc3ccncc3)C4=O)CC2)cc1 | 13.7% (inactive) |  |
| CCC(C)NC(=O)c1ccc(NC(=O)CC2SC(N3CCCCC3)=NC2=O)cc1 (stereo not drawn) | 8.14% (inactive) |  |
| Cc1occc1C(=O)Nc1cccc(S(=O)(=O)N2CCOCC2)c1 | -4.28% (inactive) |  |
| COc1cc(/C=C/C(=O)Nc2ccc(OC)c(S(=O)(=O)N3CCOCC3)c2)ccc1OCC#N |  | 7.08 µM (active) |
